# E-sel TNF inh – blocks E-selectin expression induced by TNF alpha | inhibition, % at 2 µM | HUVEC TNFa-induced E-selectin immunofluorescence, high content | AID 1246 | 0.71% of 120,000 active;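 active = inhibition above the batch mean plus 3 SD, and confirmed as a hit on visual image review, cut at about 43% in these data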;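 also: 0% = TNF-stimulated DMSO wells and 100% = unstimulated control wells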
# VCAM1 TNFa inh – reduces TNF alpha induced VCAM1 expression in HUVEC; 0.48% of 95,000 active; AID 802; inhibition, % at 2 µM; HUVEC TNFa-induced VCAM-1 immunofluorescence, high-content imaging;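 active = inhibition above the batch mean plus 3 SD, with images confirmed as a hit by eye, cut at about 37% in these data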;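 also: 0% = TNF-stimulated DMSO wells and 100% = unstimulated control wells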
# F-actin modifier – cytoskeleton assembly modification. inhibition, % at 2 µM. 0.18% of 91,000 active. HUVEC TNFa F-actin phalloidin imaging, high content. AID 836;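 active = inhibition above the batch mean plus 3 SD and confirmed as a hit by visual image inspection, cut at about 30% in these data, passing the limit was not always enough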
# TNFa cytotox – toxic to HUVEC cells under TNF alpha stimulation; HUVEC TNFalpha-stimulated, Hoechst cell count, imaging; AID 848; cell count reduction, % at 2 µM; 0.17% of 93,000 active;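 active = cell count reduction exceeding the screen mean by over 5 SD, scaled to untreated wells per plate, cut at about 78% in these data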;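 also: cells counted after 24 h of TNF alpha exposure following the 1 h pretreatment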
# Active calls of the source: *; nt = no result shown. In the library only some 1% were active in any assay of this set; here they are far more common.
SMILES,E-sel TNF inh,VCAM1 TNFa inh,F-actin modifier,TNFa cytotox
CCCC(c1nnnn1C(C)(C)C)N1CCN(C(=O)c2ccco2)CC1 (configuration not stated),-16,nt,nt,nt
Cc1ccc(C)c(S(=O)(=O)C(C#N)c2nc3ccccc3nc2N2CC(C)OC(C)C2)c1 (configuration not stated),3,8,14,-26
CCOC(=O)c1sc(SCC(=O)Nc2ccc(N(C)C)cc2)nc1N,-11,-8,14,-41
CS(=O)(=O)c1ccc(S(=O)CC(=O)OCc2ccccc2)c([N+](=O)[O-])c1 (configuration not stated),100*,nt,nt,nt
COCCn1c(SCC(=O)c2ccccc2)nc2c(c1=O)SC(C)C2 (configuration not stated),1,-3,-12,14
O=c1ncn(-c2ccccc2F)c2ncccc12,67*,5,-3,-2
CCc1ccc(NS(=O)(=O)c2cc(OC)ccc2OC)cc1,nt,40,9,81*
CCCCN(CC)CCNC(=O)c1cc2c(C)nc3ccccc3c2o1,nt,13,11,-21
COc1ccc(S(=O)(=O)NCC(c2cccnc2)N2CCN(c3ccc(F)cc3)CC2)cc1C (configuration not stated),-13,4,-10,-2
COc1cc(S(=O)(=O)N2CCCCCC2)ccc1-n1cnnn1,-8,-3,1,-6
O=c1[nH]c2cccnc2n1Cc1ccccc1,-9,-8,35*,-10
CCN1C(=O)c2cccc3c(S(=O)(=O)NCc4ccccn4)ccc1c23,14,-5,31*,-14
CCN(CC)S(=O)(=O)c1ccc(-c2nnc(SCC(=O)Nc3ccc(OC)c(OC)c3)o2)cc1,4,-16,-3,-1
CN(CCC#N)C(=O)COC(=O)c1ccccc1C(=O)c1ccc(Cl)c([N+](=O)[O-])c1,100*,nt,nt,nt
CCOC(=O)C1=NN(C(=O)c2ccc(OC)cc2)C(O)(c2ccc(Cl)cc2)C1 (configuration not stated),-9,nt,nt,nt
COc1ccc(OC)c(N(CC(=O)NC2CC2)S(=O)(=O)c2ccc(C)cc2)c1,10,-46,-1,90*
COC(=O)CNC(=O)Cn1ccc2ccccc2c1=O,-34,-1,49,-28
CCOC(=O)C1C(c2cc(OC)c(O)c(OC)c2)NC(=S)NC1(O)C(F)(F)F (configuration not stated),72*,nt,nt,nt
Cc1ccc(-n2nnnc2SCC(=O)Nc2c(C)n(C)n(-c3ccccc3)c2=O)cc1,-21,-2,14,nt
CCC(C)N1CCN(C(=O)c2cccs2)CC1 (configuration not stated),6,-15,-21,-17
COc1cc(S(=O)(=O)N(Cc2ccccn2)Cc2ccco2)ccc1-n1cnnn1,55*,-1,-10,-3
CCOC(=O)c1ccc(NC(=S)NCCc2ccccc2)cc1,11,-33,-7,nt
Cc1cccc(NC(=O)c2ccc(NS(=O)(=O)c3c(C)noc3C)cc2)c1,100*,4,9,0
O=[N+]([O-])c1ccc(C(=S)N2CCN(Cc3ccccc3)CC2)cc1,13,-3,-6,4
CN(CCC#N)C(=O)COC(=O)c1ccc(Cl)c(S(N)(=O)=O)c1,-1,4,0,8
SMILES,E-sel TNF inh,VCAM1 TNFa inh,F-actin modifier,TNFa cytotox
CC(/C=N/NC(=O)c1cc(-c2ccc(Cl)cc2)nc2ccccc12)=C\c1ccco1,3,80*,-2,58
C=C1N(c2ccc(Cl)cc2)C(=O)OC1(C)C,-20,-18,9,-7
Cc1cccc(-n2c(-c3ccncc3)n[nH]c2=S)c1,10,-5,-16,-12
Cc1ccc(/C=C/C(=O)O)cc1S(=O)(=O)NCCO,54*,7,27,-17
CC(=O)Nc1cccc(OCC(=O)NC(C)C(C)C)c1 (configuration not stated),10,-16,-8,4
O=C(NCCN1CCN(c2ccccc2)CC1)c1ccc(NC(=O)C2CCCO2)cc1 (configuration not stated),-5,14,7,8
O=C(CCl)N1N=C(c2ccco2)CC1c1cccs1 (configuration not stated),70*,nt,nt,nt
Cc1ccn2cc(CCNS(=O)(=O)c3ccc(F)c(C(F)(F)F)c3)nc2c1,89*,-4,-4,-14
O=C(NCCC1=CCCCC1)c1coc(=O)c(Br)c1,86*,13,-10,-11
COC(=O)CSc1nc(N)c(C#N)c(C(C)C)c1C#N,-1,-13,-16,-16
O=S(=O)(Nc1ccc2c3c(cccc13)CC2)c1ccc(F)cc1,-43,-3,-20,10
CCOC(=O)C[n+]1c(C)sc2ccc(OC)cc21,66*,-2,-2,7
O=C(CSc1nnc(-c2cccs2)n1-c1ccccc1)N1CCOCC1,-9,4,12,-10
CCOc1ccc(-n2nc(C(=O)N3CCN(CC)CC3)c3ccccc3c2=O)cc1,66*,-6,-11,8
COc1ccc2c(c1)C(C)=CC(C)(C)N2S(=O)(=O)c1ccc(C)cc1,7,nt,nt,nt
